Experimental data: PubChem BioAssay AID743279 (National Center for Advancing Translational Sciences (NCATS), 2014)
Hit rate of the full screen: of about 360,000 compounds, about 17,000 (4.7%) were called active. Not shown: some 5% with an inconclusive outcome. No stated cut-off is given here; in the data, active means activity change below about -50%; inconclusive means mostly about -30% to -49%; inactive means weaker than that. This excerpt belongs to a sample that is enriched for actives.

Test: qHTS for Inhibitors of Inflammasome Signaling: IL-1-beta AlphaLISA Primary Screen
Conditions: THP-1 LPS/ATP IL-1B secretion, 16 h; at 57.5 µM, stronger effect = lower value
Summary of the method: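 THP-1 cells pretreated 1 hr with compounds (up to 57.5 uM final), then stimulated with LPS (250 ng/mL final) plus ATP (1.25 mM final); secreted IL-1B measured by AlphaLISA after 16 hr, decreased signal indicating inhibition.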
On the % scale 0 is the no-effect control and ±100 the full control effect.

| SMILES | activity change |
| --- | --- |
| Cc1nc2sc3c(c2c(=O)n1NC(=O)CCl)CCCC3 | -80.7% (active) |
| CC/C(=C(/c1ccccc1)c1ccc(OCC[N+](C)(C)C)cc1)c1ccccc1 | -61.5% (active) |
| CN1C(=O)/C(=C/c2ccco2)SC1=Nc1cccc(C(=O)O)c1 | 18.8% (inactive) |
| CC1(C(=O)O)CCN1C(=O)/C=C/c1ccccc1 (configuration not stated) | 23.5% (inactive) |
| CSc1cccc(NC(=S)N(C(C)C)C(C)c2ccccn2)c1 (configuration not stated) | -98.3% (active) |
| CCc1ccccc1NC(=O)CSc1nnc([C@@H](NC(=O)OC(C)(C)C)C(C)C)o1 | 11.8% (inactive) |
| CC(C)OCC(O)CN1CCN(C(c2ccccc2)c2ccccc2)CC1 (configuration not stated) | -6.29% (inactive) |
| C[C@@H]1CN([C@@H](C)CO)C(=O)c2cc(NS(C)(=O)=O)ccc2O[C@@H](C)CCCCO[C@H]1CN(C)C(=O)Nc1ccc2c(c1)OCO2 | -2.98% (inactive) |
| Cc1csc(=O)n1CCC(=O)OCC(=O)Nc1ccc(N2CCOCC2)cc1 | 0% (inactive) |
| Cc1ccc(NC(=O)[C@H](Cc2ccccc2)NC(=O)CC[C@H]2O[C@@H](n3ccc(=O)[nH]c3=O)[C@H](O)[C@@H]2O)cc1C | 6.2% (inactive) |
| Cc1cccc(CN2CCN(C3CN(Cc4cn(Cc5cc(C)cc(C)c5)nn4)S(=O)(=O)C3)CC2)c1 (configuration not stated) | -18.8% (inactive) |
| Cc1ccc(NC2=C(Cl)C(=O)OC2OC(=O)c2ccccc2C)cc1 (configuration not stated) | -89.8% (active) |
| Cc1ccc(S(=O)(=O)Nc2ccc3c(c2)C(=O)N([C@H](C)CO)C[C@@H](C)[C@@H](CN(C)C(=O)Nc2cccc4ccccc24)O3)cc1 | -20.3% (inactive) |
| N#Cc1c(N)nc2c(c1N)CC(C(F)(F)F)O2 (configuration not stated) | 16.5% (inactive) |
| COc1cc(/C=C/c2ccc(/C=C/c3cc(OC)c(OC)c(OC)c3)cc2)cc(OC)c1OC | 94.5% (inactive) |
| O=C(Nc1ccc(F)cc1)C(=O)c1cn(CC(=O)N2CCOCC2)c2ccccc12 | 8.7% (inactive) |
| CSc1ncc(C(=O)NCCCc2ccccc2)c(C)n1 | 0% (inactive) |
| CN(CC(=O)Nc1c(Cl)cccc1Cl)C(=O)CNC(=O)C1CCCCC1 | inactive |
| CCNC(=O)c1ccc(OCC(=O)Nc2ccc(F)cc2)c(OC)c1 | -5.56% (inactive) |

| SMILES | activity change |
| --- | --- |
| C=CCn1c(COc2ccc(F)cc2)nnc1SCC(=O)Nc1cccc(S(N)(=O)=O)c1 | -56.5% (active) |
| CC(C)c1cc(C(=O)NC2CCCCCC2)c2ccccc2n1 | 0.331% (inactive) |
| CC(C)(C)c1ccc(C(=O)NNC(=O)Cc2ccccc2)cc1 | 0.0784% (inactive) |
| CCN(CC)CCCC(C)n1c2nc(=O)[nH]c(=O)c-2nc2cc(Cl)ccc21 (configuration not stated) | -77.2% (active) |
| COc1ccc(CCNS(=O)(=O)c2cccc([N+](=O)[O-])c2)cc1 | -12.5% (inactive) |
| COc1cc(/C=C(/NC(=O)c2ccc(Cl)cc2Cl)C(=O)O)cc(OC)c1OC | 2.22% (inactive) |
| COc1ccc(C(C(=O)NC2CCCCC2)N(C(=O)c2snc(C(N)=O)c2N)c2ccccc2OC)cc1 (configuration not stated) | -4.36% (inactive) |
| CCC(=O)Nc1ccc(Nc2nc(Cl)nc(Nc3ccc(NC(=O)CC)cc3)n2)cc1 | -8.11% (inactive) |
| Nc1ncnc2c1ncn2[C@@H]1O[C@H](CNC(=O)[C@H](N)Cc2cccnc2)[C@@H](O)[C@H]1O | -4.6% (inactive) |
| Cc1ccc(OCC(=O)Nc2ccc(N3CCN(C(=O)c4ccco4)CC3)cc2)c(C)c1 | -61.6% (active) |
| O=C(CSc1nc(C2CC2)nc2ccccc12)Nc1cccc(O)c1 | 2.55% (inactive) |
| OCCN1CCN(CCO)C1=S | 15.9% (inactive) |
| COc1ccc(-n2cc(-c3ccccc3)c3c(=S)nc[nH]c32)cc1 | 18.8% (inactive) |
| CSc1ccc(CN2CCC2(C)C(=O)NCc2ccccc2Br)cc1 (configuration not stated) | 35.5% (inactive) |
| CCOC(=O)C1Cn2c(nc3c(c2=O)C(C)(CC)Cc2ccccc2-3)S1 (configuration not stated) | -60.4% (active) |
| CCSc1nsc(NC(=O)Nc2cccc(C(C)=O)c2)n1 | -101% (active) |
| COC(=O)C[C@H]1C=C[C@@H](NS(=O)(=O)c2ccc(C)cc2)[C@@H](CO)O1 | 34.5% (inactive) |
| FC(F)(F)Oc1ccccc1C(c1nnnn1C1CCCCC1)N1CCN(C/C=C/c2ccccc2)CC1 (configuration not stated) | -26.5% (inactive) |
| COc1ccc(S(=O)(=O)N(C)C[C@H]2OCc3cnnn3CCCC(=O)N([C@H](C)CO)C[C@H]2C)cc1 | -20% (inactive) |

| SMILES | activity change |
| --- | --- |
| O=C(NNc1cc(Cl)ccc1Cl)c1cccnc1Cl | -6.39% (inactive) |
| Cc1ccc(C(=O)N2CCCc3ccccc32)c(Cl)c1 | 64.5% (inactive) |
| CCOc1ccc(/C=N/OCC(=O)NCc2cccs2)cc1 | -0.513% (inactive) |
| CCCN1CCN(CCCNC(=O)CN2C(=O)COc3ccccc32)CC1 | 5.04% (inactive) |
| COc1ccc2nc(C)cc(Nc3cccc(C(=O)O)c3)c2c1 | 10.8% (inactive) |
| CCCNC(=O)C1(C)CCCN(Cc2c(C)nn(-c3ccccc3)c2C)C1 (configuration not stated) | 0% (inactive) |
| CC1(Oc2ccc(Cl)cc2)CCN(Cc2csc3ccccc23)C1 (configuration not stated) | 17.7% (inactive) |
| Nc1nc(NCCCN2CCOCC2)nc(Nc2ccccc2)c1[N+](=O)[O-] | -59.1% (active) |
| CC(=O)C1=CCC(c2ccccc2)N(S(=O)(=O)c2ccc(C)cc2)C1 (configuration not stated) | 0% (inactive) |
| CCOc1ccc2nc(C(=O)N3CCCC(C)C3)sc2c1 (configuration not stated) | -10.2% (inactive) |
| O=C(COC(=O)Cn1cnc2ccccc2c1=O)NCC12CC3CC(CC(C3)C1)C2 | -52.9% (active) |
| CN1C[C@@H](CO)O[C@@H](n2cnc3c(N4CCN(CCO)CC4)ncnc32)C1 | 23.3% (inactive) |
| OC(c1cc(Cl)cc(Cl)c1)c1ncc(-c2ccccc2C(F)(F)F)[nH]1 (configuration not stated) | -7.73% (inactive) |
| Cc1cccn2c(=O)c3cc(C(=O)NC4CCCCC4)sc3nc12 | -16.1% (inactive) |
| COc1cccc(OCC(=O)NCCS(=O)(=O)N2CCN(c3ccccc3)CC2)c1 | 21% (inactive) |
| Cc1cc(N2CCCC2)ccc1NC(=O)COc1ccc(Cl)cc1 | 2.28% (inactive) |
| Cc1ccc(C(=O)NC(C)C(c2cccs2)N2CCOCC2)cc1C (configuration not stated) | -9.25% (inactive) |
| CCc1nnc(NC(=O)CCC(=O)N2CCN(c3cc(C)ccc3C)CC2)s1 | 36.3% (inactive) |
| COc1ccc(N2C(=O)CC(N3CCC(C(N)=O)CC3)C2=O)cc1 (configuration not stated) | -4% (inactive) |
